Reference: PubChem BioAssay (Tox21)
Several values for one entry are separate records, joined by “and”; a condition that tells them apart may be missing. Identical values can stand only once. Inconclusive results are not listed. Activity calls are given as the source filed them. Unless noted, the call rests on the fitted dose curve; in most records, active means well fitted curve in the direction sought with a large enough effect in the repeat runs; inconclusive means weak or mixed curves; inactive means no such curve, though single readings can be large; an effect the other way counts as inactive or inconclusive.

Columns and labels:
[1] = biological target: Thyrotropin receptor (Homo sapiens) (UniProt P16473); assay: qHTS assay to identify small molecule agonists of the thyroid stimulating hormone receptor (TSHR) signaling pathway (AID 1224843; calls by dose curve; further: nearly all actives have a fitted effect of over 45% in size)
Thyrotropin receptor (Homo sapiens), sequence (P16473 whole entry, looked up): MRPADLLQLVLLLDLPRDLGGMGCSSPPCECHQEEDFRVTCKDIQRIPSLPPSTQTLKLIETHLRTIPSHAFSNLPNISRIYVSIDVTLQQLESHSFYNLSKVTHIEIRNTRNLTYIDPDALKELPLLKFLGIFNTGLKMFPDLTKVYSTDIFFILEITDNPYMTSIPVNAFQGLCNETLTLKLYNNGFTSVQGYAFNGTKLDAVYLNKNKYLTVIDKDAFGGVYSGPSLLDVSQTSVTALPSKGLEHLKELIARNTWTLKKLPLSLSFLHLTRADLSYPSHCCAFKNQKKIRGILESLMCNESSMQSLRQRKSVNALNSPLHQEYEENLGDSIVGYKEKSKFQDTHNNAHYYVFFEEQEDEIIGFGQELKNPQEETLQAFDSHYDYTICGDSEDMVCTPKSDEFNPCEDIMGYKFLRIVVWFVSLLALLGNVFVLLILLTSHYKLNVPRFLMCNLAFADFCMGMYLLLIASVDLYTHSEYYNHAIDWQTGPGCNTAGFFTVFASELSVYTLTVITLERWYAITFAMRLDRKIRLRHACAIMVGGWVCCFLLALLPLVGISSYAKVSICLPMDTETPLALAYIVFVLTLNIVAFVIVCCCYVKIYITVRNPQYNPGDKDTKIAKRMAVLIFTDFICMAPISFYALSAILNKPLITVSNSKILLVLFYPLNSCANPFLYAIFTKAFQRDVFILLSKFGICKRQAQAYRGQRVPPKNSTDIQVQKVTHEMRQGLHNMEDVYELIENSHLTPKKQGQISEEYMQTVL
How it was run: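 HEK293/TSHR, 800 cells/well; cpd 30 min RT; add cAMP-d2 + anti-cAMP-cryptate, 1 h RT; fluorescence read on plate reader. 15-pt titration, n=3.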

[2] = qHTS assay to identify small molecule agonists of the hypoxia (HIF-1) signaling pathway - cell viability counter screen (AID 1224844; calls by dose curve; further: nearly all actives have a fitted effect of over 50% in size)
How it was run: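 Cytotoxicity was measured in parallel with the HRE-driven beta-lactamase readout: after 17 hrs of compound exposure at 37C, HRE-bla ME-180 cells received CellTiter-Glo and luminescence was recorded 30 min later.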

[3] = qHTS assay to identify small molecule agonists of H2AX (AID 1224845; active means well fitted activation curve with a large enough effect in the signal ratio in the repeat runs, not every such curve was filed as active; the % refers to the signal ratio)
How it was run: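 Wild-type CHO-K1 cells, plated overnight, exposed 3hr at 37C to 15 concentrations (0.76% DMSO final). Lysed, then HTRF anti-pH2AX (S139) cryptate and anti-H2AX-d2 antibodies, 24 hr room temperature; 665/620 nm emission read.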

[4] = qHTS assay to identify small molecule agonists of the hypoxia (HIF-1) signaling pathway (AID 1224846; active means well fitted activation curve with a large enough effect in the signal ratio in the repeat runs, not every such curve was filed as active; the % refers to the signal ratio)
How it was run: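 Compounds from the Tox21 10K library, dissolved in DMSO, are tested for induction of a hypoxia response element–controlled beta-lactamase reporter in ME-180 cells. Exposure lasts 17 hrs at 37C after a 5 hr settling period, followed by CCF4-AM FRET substrate.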

[5] = qHTS assay to identify small molecule agonists of H2AX - cell viability counter screen (AID 1224847; calls by dose curve; further: top concentration of the series differs between compounds; nearly all actives have a fitted effect of over 30% in size)
How it was run: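 After overnight plating of 1000 CHO-K1 cells per well, a 15-concentration compound series was applied for 3 hr at 37C. Luminescence from CellTiter-Glo, read following 30 min at room temperature, reflected cell viability.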

[6] = qHTS RealTime-Glo MT Cell Viability Assay in HepG2 cells - 24 hour (AID 1224867); further: nearly all actives have a fitted effect of over 50% in size
How it was run: (§1)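 Cells + NanoLuc/prosubstrate dispensed (600 cells/well) → 5 h at 37 C/5% CO2 → compounds in DMSO transferred → 40 h incubation at 37 C, luminescence read at 0, 8, 16, 24, 32, 40 h.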

[7] = qHTS RealTime-Glo MT Cell Viability Assay in HEK293 cells - 32 hour (AID 1224868); further: top concentration of the series differs between compounds; nearly all actives have a fitted effect of over 50% in size
How it was run: (§2)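 Tox21 10K qHTS, HEK293, 600 cells/well, RealTime-Glo reagent co-dispensed with cells; 5 h preincubation, compound by pintool, 37 C, luminescence at 0–40 h.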

[8] = A CellTox Green Cytotoxicity Assay to monitor cytotoxicity in HEK293 cells - 0 hour (AID 1224869); further: nearly all actives have a fitted effect of over 50% in size
How it was run: (§3)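 Cells (HEK293, 600/well) and dye reagent are dispensed together. After 5 h at 37 C, 23 nL compound is pinned in. Plates stay at 37 C for 40 h with fluorescence read at 0h, 8h, 16h, 24h, 32h and 40h.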

[9] = A CellTox Green Cytotoxicity Assay to monitor cytotoxicity in HEK293 cells - 40 hour (AID 1224871); further: nearly all actives have a fitted effect of over 45% in size; further: potency means the concentration at half of the fitted maximal effect
How it was run: as §3

[10] = qHTS RealTime-Glo MT Cell Viability Assay in HEK293 cells - 16 hour (AID 1224872)
How it was run: as §2

[11] = qHTS RealTime-Glo MT Cell Viability Assay in HepG2 cells - 8 hour (AID 1224873); further: nearly all actives have a fitted effect of over 55% in size
How it was run: (§4)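 HepG2 cells (600/well) mixed with RealTime-Glo MT reagent, settled 5 h at 37 C/5% CO2 before compound addition. Nonlytic NanoLuc luminescence from viable-cell prosubstrate reduction read repeatedly during 40 h treatment at 37 C.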

[12] = qHTS RealTime-Glo MT Cell Viability Assay in HEK293 cells - 40 hour (AID 1224874); conditions: RealTime-Glo luminescence; max response: hits give low values; further: nearly all actives have a fitted effect of over 50% in size
How it was run: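 Real-time viability in HEK293: signal arises when living cells convert a prosubstrate for NanoLuc in the medium, so luminescence tracks viable cell number. Compound (23 nL, DMSO) added 5 h post-seeding; kinetic reads at 0–40 h, 37 C.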

[13] = A CellTox Green Cytotoxicity Assay to monitor cytotoxicity in HEK293 cells - 24 hour (AID 1224875); further: series mostly up to about 77 µM; nearly all actives have a fitted effect of over 45% in size
How it was run: as §3

[14] = A CellTox Green Cytotoxicity Assay to monitor cytotoxicity in HepG2 cells - 16 hour (AID 1224876); further: nearly all actives have a fitted effect of over 45% in size
How it was run: (§5)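 Cells and non-lytic dye reagent are dispensed together (600 HepG2 cells/well) and incubated 5 h before DMSO compound transfer. Kinetic fluorescence is then recorded in the same wells during 40 h at 37 C.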

[15] = qHTS RealTime-Glo MT Cell Viability Assay in HepG2 cells - 32 hour (AID 1224877); further: nearly all actives have a fitted effect of over 55% in size
How it was run: as §1

[16] = A CellTox Green Cytotoxicity Assay to monitor cytotoxicity in HepG2 cells - 24 hour (AID 1224878); further: nearly all actives have a fitted effect of over 45% in size
How it was run: as §5

[17] = A CellTox Green Cytotoxicity Assay to monitor cytotoxicity in HepG2 cells - 40 hour (AID 1224879); further: nearly all actives have a fitted effect of over 40% in size
How it was run: as §5

[18] = qHTS RealTime-Glo MT Cell Viability Assay in HepG2 cells - 40 hour (AID 1224870); further: nearly all actives have a fitted effect of over 50% in size
How it was run: as §4

[19] = qHTS assay to identify small molecule antagonists of the estrogen related receptor (ERR) signaling pathway from Tox21 library (AID 1224848); further: nearly all actives have a fitted effect of over 50% in size
How it was run: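 Compounds dissolved in DMSO are pin-transferred onto ERR reporter cells (2,000 per well) that have settled for 6 h at 37 C. Plates then incubate 18 h at 37 C before ONE-Glo luciferase reagent and a luminescence read 30 min later.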

[20] = qHTS assay to identify small molecule agonists of the estrogen related receptor (ERR) signaling pathway from Tox21 library (AID 1224849; calls by dose curve; further: nearly all actives have a fitted effect of over 15% in size)
How it was run: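 Cells carrying the ERR reporter were plated and allowed to settle for 6 h, exposed to library compounds for 18 h at 37 C, then lysed with ONE-Glo and luminescence measured.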
On the % scale 0 is the no-effect control and ±100 the full control effect.

OC1C(O)C(O)C(O)C(O)C1O (centres undefined)
inactive: outcome [1] | outcome [2] | outcome [3] | outcome [4] | outcome [5] | Potency [6] | Potency [7] | outcome [8] | Potency [9] | Potency [10] | Potency [11] | max response [12] 9.45% and 0% | Potency [13] | outcome [14] | outcome [15] | Potency [16] | Potency [17]

c1ccc2c(c1)Cc1ccccc1-2
active: Potency [9] 39.5 µM and 54.9 µM
inactive: outcome [1] | outcome [2] | outcome [3] | outcome [4] | outcome [5] | Potency [6] | Potency [7] | outcome [8] | outcome [18] | Potency [10] | Potency [11] | max response [12] -9.32% and 10% | outcome [14] | outcome [15] | Potency [16] | Potency [17]

COc1ccc(CCC(C)=O)cc1
inactive: outcome [1] | outcome [2] | outcome [3] | outcome [4] | Potency [6] | Potency [7] | outcome [8] | outcome [18] | Potency [9] | Potency [10] | Potency [11] | max response [12] 7.39% and 0.508% | Potency [13] | outcome [14] | outcome [15] | Potency [16] | Potency [17]

C=CCc1ccc(OC)c(OC)c1
inactive: outcome [1] | outcome [2] | outcome [3] | outcome [4] | Potency [6] | Potency [7] | outcome [8] | outcome [18] | Potency [9] | Potency [10] | Potency [11] | max response [12] 0.535% and 0.477% | Potency [13] | outcome [14] | outcome [15] | Potency [16] | Potency [17]

Cc1ccc(S(=O)(=O)N=C=O)cc1
inactive: outcome [1] | outcome [2] | outcome [3] | outcome [4] | outcome [19] | outcome [20] | Potency [6] | Potency [7] | outcome [8] | Potency [9] | Potency [10] | Potency [11] | max response [12] 0.611% and -0.578% | Potency [13] | outcome [14] | outcome [15] | Potency [16] | Potency [17]

C=CC[N+](C)(C)CC=C
inactive: outcome [1] | outcome [2] | outcome [3] | outcome [4] | Potency [6] | Potency [7] | outcome [8] | outcome [18] | Potency [9] | Potency [10] | Potency [11] | max response [12] 2.31% and 7.96% | Potency [13] | outcome [14] | outcome [15] | Potency [16] | Potency [17]

CCCCCC(=O)O
inactive: outcome [1] | outcome [2] | outcome [3] | outcome [4] | outcome [19] | outcome [20] | Potency [6] | Potency [7] | outcome [8] | outcome [18] | Potency [9] | Potency [10] | Potency [11] | max response [12] 18.5% and 15.2% | Potency [13] | outcome [14] | outcome [15] | Potency [16] | Potency [17]

CCCCCCCCCCN
inactive: outcome [1] | outcome [2] | outcome [3] | outcome [4] | outcome [5] | Potency [6] | Potency [7] | outcome [8] | Potency [9] | Potency [10] | Potency [11] | max response [12] 0.163% and 1.85% | Potency [13] | outcome [14] | outcome [15] | Potency [16] | Potency [17]
